Assay [1] can be described thus: small molecules captured by biotinylated probe aFSTL3 – biochemical, small-molecule microarray, fluorescence 635/667, stem cell growth factor project, primary screen (AID 1064).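 Note: measures binding of the biotinylated anti-FSTL3 antibody to printed compounds.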 To be noted: higher = more signal.
A short description of assay [2]: binders from COS7 lysate, DM2A8 probe, primary screen, torsin A project, cell lysate, small-molecule microarray, fluorescence 635/667 (AID 1065). As to conditions: higher = more signal, COS7 lysate expressing mutant human TOR1A.
Assay [3] is described as follows: small molecules captured by biotinylated probe aFGF2 – biochemical, small-molecule microarray, fluorescence 635/667, stem cell growth factor project, primary screen (AID 1067).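 Note: measures binding of biotinylated aFGF2 protein to printed compounds on slides; z-score merges feature fluorescence and signal-to-noise across triplicate slides.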 To be noted: higher = more signal.
A short description of assay [4]: small molecules captured by biotinylated probe aFGF10 – biochemical, small-molecule microarray, fluorescence 635/667, stem cell growth factor project, primary screen (AID 1071).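 Note: score merges 667 nm spot intensity and signal to noise from triplicate slides.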 As to conditions: higher = more signal.
Assay [5] concerns the target Neurogenic locus notch homolog protein 2 (Homo sapiens) (UniProt Q04721). Kind of assay: small molecules binding Notch2 protein – biochemical, small-molecule microarray, 635 nm fluorescence, stem cell growth factors, primary screen (AID 1073). To be noted: higher = more signal.
Assay [6] addresses Pro-neuregulin-1, membrane-bound isoform (Homo sapiens) (UniProt Q02297). Put plainly: small molecules binding neuregulin-1 protein – biochemical, small-molecule microarray, fluorescence 635/667, psychiatric disease protein project, primary screen (AID 1075).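 Note: score combines 667 nm spot fluorescence with signal to noise.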 To be noted: NRG1 binding, 635 nm fluorescence, higher = more signal.
Assay [7] deals with Neuregulin-1 EGF-like domain. Kind of assay: small molecules binding NRG1 EGF domain – biochemical, small-molecule microarray, 635 nm fluorescence, primary screen (AID 1081).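 Note: binding of the protein to compounds printed on small-molecule microarray slides.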 As to conditions: higher = more signal.
Assay [8] is described as follows: FRG1 expression reporter modulators in myotubes – cell-based, C2C12 myotubes, firefly/Renilla luciferase, luminescence, FRG1 inhibition for FSHD, primary screen (AID 1084). To be noted: FRG1 promoter luciferase, higher = more signal, called active from +8 up or from −8 down.
A short description of assay [9]: small molecules captured by biotinylated probe aFST – biochemical, small-molecule microarray, fluorescence 635/667, stem cell growth factor project, primary screen (AID 1086).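 Note: score merges 667 nm fluorescence with signal-to-noise of each printed compound spot.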 As to conditions: higher = more signal.
A short description of assay [10]: binders of probe aHhip on microarray, primary screen, stem cell growth factor project, biochemical, small-molecule microarray, fluorescence 635/667 (AID 1087).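 Note: score merges spot fluorescence at 667nm with spot signal to noise ratio.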 As to conditions: higher = more signal.
The subject of assay [11] is PRMT1 (protein arginine N-methyltransferase 1). Put plainly: small molecules binding arginine methyltransferase PRMT1 – biochemical, small-molecule microarray, 635 nm fluorescence, primary screen (AID 1088).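 Note: binding of Prmt1 protein to compounds spotted on small-molecule microarray slides.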 As to conditions: higher = more signal.
Assay [12] is described as follows: growth effects on S. cerevisiae YJM789 – YJM789 clinical isolate, OD600, 24 h, basal, primary screen (AID 1089).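 Note: growth of clinical yeast isolate S. cerevisiae YJM 789 seeded 1000 cells per well; test concentration not given here.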 As to conditions: higher = more signal, called active from +8 up or from −8 down.
A short description of assay [13]: S. pombe growth modifiers, basal conditions – strain 972, OD600, 24 h, no modulator, primary screen (AID 1090).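 Note: basal condition with compound alone and no growth modifier present; test concentration not given here.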 As to conditions: S. pombe 972 growth, higher = more signal, called active from +8 up or from −8 down.
The nature of assay [14]: budding yeast growth modifiers under rapamycin – strain BY4716, OD600, 96 h, primary screen (AID 1091). Note: test concentration not given here. As to conditions: S. cerevisiae BY4716 + rapamycin, higher = more signal, called active from +8 up or from −8 down.
Assay [15] addresses Torsin-1A-interacting protein 2 (Homo sapiens) (UniProt Q8NFQ8). Put plainly: small molecules binding lysate-expressed LULL1 – cell lysate, human LULL1 lysate, 635/667 nm fluorescence, primary screen (AID 1092).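 Note: probe is lysate of COS7 cells overexpressing human LULL1; score merges per-feature 667 nm fluorescence with signal-to-noise.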 As to conditions: small-molecule microarray, hLULL1 lysate binding, 635 nm fluorescence; higher = more signal.
The nature of assay [16]: optical density change of DRC41 E. coli – strain DRC41, OD650, 24 h, E. coli filamentation project, primary screen (AID 1093).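 Note: MC1000 strain lacking acrAB efflux and sulA so SOS filamentation is blocked; test concentration not given here.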 To be noted: E. coli DRC41 growth, higher = more signal, called active from +8 up or from −8 down.
Assay [17] can be described thus: probe aLefty2 binding to arrayed compounds – biochemical, biotinylated probe, 635/667 nm fluorescence, primary screen (AID 1094).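 Note: score merges spot fluorescence near 667 nm with spot signal-to-noise ratio.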 To be noted: small-molecule microarray, higher = more signal.
Assay [18] relates to Noggin (protein binding on small-molecule microarray). Put plainly: small molecules binding Noggin protein – biochemical, 635/667 nm fluorescence, primary screen (AID 1095).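 Note: score merges 667 nm feature fluorescence with signal to noise over triplicate slides.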 To be noted: 635 nm fluorescence, higher = more signal.
In assay [19] the target is Neurogenic locus notch homolog protein 3 (Homo sapiens) (UniProt Q9UM47). Put plainly: small molecules binding NOTCH3 protein – biochemical, 635/667 nm fluorescence, primary screen (AID 1096). To be noted: small-molecule microarray, 635 nm fluorescence, higher = more signal.
A short description of assay [20]: probe aEGFR binding to arrayed compounds – biochemical, biotinylated probe, 635/667 nm fluorescence, primary screen (AID 1097).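 Note: probe is a biotinylated anti-EGFR antibody binding compounds printed on slides; score combines fluorescence near 667 nm and signal to noise of each spot.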 To be noted: small-molecule microarray, higher = more signal.

Active and inactive are the calls of the source.

Pro-neuregulin-1, membrane-bound isoform (Homo sapiens), sequence (Q02297 whole entry, looked up, the tested form may be a part, canonical isoform): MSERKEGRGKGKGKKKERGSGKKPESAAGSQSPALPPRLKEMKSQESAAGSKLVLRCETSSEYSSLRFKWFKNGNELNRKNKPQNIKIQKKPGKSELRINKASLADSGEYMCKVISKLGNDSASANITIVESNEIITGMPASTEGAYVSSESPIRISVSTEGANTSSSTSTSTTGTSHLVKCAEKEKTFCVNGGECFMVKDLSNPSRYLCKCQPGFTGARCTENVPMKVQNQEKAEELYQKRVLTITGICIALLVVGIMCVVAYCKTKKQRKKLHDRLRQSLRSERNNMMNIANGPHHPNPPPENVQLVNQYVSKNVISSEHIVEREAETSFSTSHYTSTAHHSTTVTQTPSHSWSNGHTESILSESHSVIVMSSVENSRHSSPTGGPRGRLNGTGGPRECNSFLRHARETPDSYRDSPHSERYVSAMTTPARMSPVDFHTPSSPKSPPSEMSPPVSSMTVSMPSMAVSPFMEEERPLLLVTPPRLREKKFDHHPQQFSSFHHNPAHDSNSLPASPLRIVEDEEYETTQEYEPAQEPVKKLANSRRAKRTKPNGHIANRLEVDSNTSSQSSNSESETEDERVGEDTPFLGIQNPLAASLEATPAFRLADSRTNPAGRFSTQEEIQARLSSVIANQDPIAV
Neurogenic locus notch homolog protein 3 (Homo sapiens), sequence (Q9UM47 whole entry, looked up): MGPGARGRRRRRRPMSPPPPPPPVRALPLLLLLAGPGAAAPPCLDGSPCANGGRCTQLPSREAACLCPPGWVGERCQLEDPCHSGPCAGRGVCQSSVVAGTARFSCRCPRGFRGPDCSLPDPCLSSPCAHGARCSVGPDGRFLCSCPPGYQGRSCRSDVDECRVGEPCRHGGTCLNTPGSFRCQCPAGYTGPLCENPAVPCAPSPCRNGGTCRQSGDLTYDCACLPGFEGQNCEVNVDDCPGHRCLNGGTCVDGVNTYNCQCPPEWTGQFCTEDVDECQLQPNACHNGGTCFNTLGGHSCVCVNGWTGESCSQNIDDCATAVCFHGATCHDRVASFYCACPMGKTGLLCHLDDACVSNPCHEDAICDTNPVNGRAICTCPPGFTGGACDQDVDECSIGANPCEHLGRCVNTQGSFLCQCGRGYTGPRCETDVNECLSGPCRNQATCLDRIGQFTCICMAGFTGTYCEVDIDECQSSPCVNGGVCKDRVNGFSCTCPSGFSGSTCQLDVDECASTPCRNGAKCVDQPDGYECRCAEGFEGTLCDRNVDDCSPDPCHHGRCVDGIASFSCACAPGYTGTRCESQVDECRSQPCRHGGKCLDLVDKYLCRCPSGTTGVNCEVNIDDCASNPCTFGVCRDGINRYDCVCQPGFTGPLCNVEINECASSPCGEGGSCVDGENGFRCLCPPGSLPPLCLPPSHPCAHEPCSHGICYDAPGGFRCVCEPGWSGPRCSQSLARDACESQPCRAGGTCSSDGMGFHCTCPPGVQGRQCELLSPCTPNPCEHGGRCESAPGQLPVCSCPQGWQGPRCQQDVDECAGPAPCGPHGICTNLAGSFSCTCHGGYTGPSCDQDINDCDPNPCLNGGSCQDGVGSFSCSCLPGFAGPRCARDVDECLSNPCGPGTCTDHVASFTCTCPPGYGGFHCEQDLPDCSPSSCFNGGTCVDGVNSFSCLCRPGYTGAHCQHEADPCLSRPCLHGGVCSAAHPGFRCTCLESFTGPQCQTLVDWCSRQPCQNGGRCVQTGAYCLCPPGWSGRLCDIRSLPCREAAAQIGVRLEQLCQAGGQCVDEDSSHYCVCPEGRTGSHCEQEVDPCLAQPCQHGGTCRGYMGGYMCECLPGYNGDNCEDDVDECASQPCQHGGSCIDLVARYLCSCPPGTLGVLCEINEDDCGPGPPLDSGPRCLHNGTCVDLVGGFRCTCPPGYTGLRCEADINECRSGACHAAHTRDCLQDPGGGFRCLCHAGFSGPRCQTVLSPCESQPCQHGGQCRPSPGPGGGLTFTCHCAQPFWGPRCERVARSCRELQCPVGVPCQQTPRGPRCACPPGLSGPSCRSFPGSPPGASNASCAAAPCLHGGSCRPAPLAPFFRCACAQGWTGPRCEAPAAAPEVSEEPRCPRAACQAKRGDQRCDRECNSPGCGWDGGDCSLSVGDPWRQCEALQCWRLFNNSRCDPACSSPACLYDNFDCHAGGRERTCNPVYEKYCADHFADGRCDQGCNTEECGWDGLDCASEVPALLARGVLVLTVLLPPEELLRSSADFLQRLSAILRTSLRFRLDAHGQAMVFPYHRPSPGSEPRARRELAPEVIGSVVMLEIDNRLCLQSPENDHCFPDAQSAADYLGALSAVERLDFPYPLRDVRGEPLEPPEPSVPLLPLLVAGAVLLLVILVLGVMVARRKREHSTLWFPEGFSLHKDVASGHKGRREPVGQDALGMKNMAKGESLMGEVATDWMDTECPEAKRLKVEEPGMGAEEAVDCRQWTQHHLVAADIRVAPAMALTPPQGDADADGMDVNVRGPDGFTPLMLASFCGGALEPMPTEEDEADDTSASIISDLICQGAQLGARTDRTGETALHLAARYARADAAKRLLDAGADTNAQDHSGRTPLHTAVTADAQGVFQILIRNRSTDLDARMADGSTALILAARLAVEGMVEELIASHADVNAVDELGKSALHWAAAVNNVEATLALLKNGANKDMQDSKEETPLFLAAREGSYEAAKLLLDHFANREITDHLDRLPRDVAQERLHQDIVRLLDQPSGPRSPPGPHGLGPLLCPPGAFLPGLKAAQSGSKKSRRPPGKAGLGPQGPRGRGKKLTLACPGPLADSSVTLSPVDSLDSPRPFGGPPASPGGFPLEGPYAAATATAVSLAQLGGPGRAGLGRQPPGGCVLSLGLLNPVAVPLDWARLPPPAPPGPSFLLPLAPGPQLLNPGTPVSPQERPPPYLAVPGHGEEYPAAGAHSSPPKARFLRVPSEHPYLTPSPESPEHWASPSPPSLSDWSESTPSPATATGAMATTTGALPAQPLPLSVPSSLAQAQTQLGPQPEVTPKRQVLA
Torsin-1A-interacting protein 2 (Homo sapiens), sequence (Q8NFQ8 whole entry, looked up): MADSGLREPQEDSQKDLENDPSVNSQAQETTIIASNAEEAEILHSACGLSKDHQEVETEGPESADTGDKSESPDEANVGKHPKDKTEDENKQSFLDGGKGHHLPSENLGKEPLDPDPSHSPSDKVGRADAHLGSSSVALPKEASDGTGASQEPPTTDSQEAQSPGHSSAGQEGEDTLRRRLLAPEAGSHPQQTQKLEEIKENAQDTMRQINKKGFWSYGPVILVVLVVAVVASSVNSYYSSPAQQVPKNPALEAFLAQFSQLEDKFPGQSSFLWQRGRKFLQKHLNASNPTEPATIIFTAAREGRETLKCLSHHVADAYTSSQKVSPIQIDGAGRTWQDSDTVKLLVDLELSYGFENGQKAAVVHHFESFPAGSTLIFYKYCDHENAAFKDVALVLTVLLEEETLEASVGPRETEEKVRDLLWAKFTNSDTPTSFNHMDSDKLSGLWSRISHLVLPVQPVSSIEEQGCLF

As for `[N-]=[N+]=NCc1ccccc1C[C@]1(C(=O)NCc2ccccc2)COC(c2ccc(OCCCO)cc2)=N1`, the composite z-score in [1] is 0.0555; in assay [2], 0.808; in assay [3] it was 0.0111; in assay [4], 0.157; in assay [5], 0.472; in assay [6], 1.17. In addition, the composite z-score in assay [7] was 0.931; in [9], 0.534; in [10], -0.166; in [11] it was 1.01; in assay [15] it was 3.12; in assay [17], -0.0438. The values for the composite z-score in [18], in assay [19] and in assay [20] were 0.0869, -0.146 and -0.0828, respectively. For the same compound, the z-score is -3.06 (inactive) in [8]; 1.67 (inactive) in assay [12]; 0.816 (inactive) in [13]; 36 (active) in [14]; 1.21 (inactive) in assay [16].
As for `O=C1OCC=C[C@H]2OC34C=CCN(CCN5CCOCC5)C(=O)[C@H]3N(CCCCCCO)C(=O)[C@@H]4[C@@H]12` (stereo not given in full), the composite z-score in assay [1] was -0.142; in assay [2], 0.108; in assay [3] it was -0.0785; in [4] it was 0.0266; in [5] it was -0.157; in assay [6] it was 2.07. Further, the composite z-score is 1.27 in [7]; 0.334 in assay [9]; -0.364 in assay [10]; 0.171 in assay [11]; 2.87 in assay [15]; -0.0009 in [17]. Moreover, the composite z-score in assay [18] was 0.0056; in assay [19], -0.0123; in assay [20], 0.0792. Besides, the z-score in [8] is 1.69 (inactive); in assay [12] it was -1.4 (inactive); in [13], -1.1 (inactive); in assay [14] it was -0.918 (inactive); in assay [16], -0.608 (inactive).
As for `C=CCOC(=O)[C@@H]1[C@H]2C(=O)O[C@H](c3ccccc3)[C@H](c3ccccc3)N2[C@H](c2ccc(OCCOC(=O)[C@H]3C[C@H]4C(=O)N[C@@H](CCCC[N+](C)(C)C)C(=O)N4[C@H]3c3cccc(OCCO)c3)cc2)[C@@]12C(=O)Nc1ccc(I)cc12`, the composite z-score in [1] was -0.542; in [2], 0.391; in [3], -0.0824; in [4], 0.651; in assay [5], 0.827; in [6], -0.306. Moreover, the composite z-score is 1.17 in [7]; 0.166 in assay [9]; 0.154 in assay [10]; 1.59 in assay [11]; 2.34 in assay [15]; 0.0631 in assay [17]. For the same compound, the composite z-score in assay [18] came out at 1.45; in [19], 1.13; in assay [20], 0.0527. For the same compound, the z-score in [8] is 0.179 (inactive); in [12], 0.904 (inactive); in assay [13] it was 1.04 (inactive); in assay [14], 4.48 (inactive); in assay [16], 0.254 (inactive).
Consider `COCCOC(=O)N1C(=O)[C@@]2(c3cc(C#CCCO)ccc31)[C@H](C(=O)NC[C@H](O)c1ccccc1)[C@H]1C(=O)O[C@H](c3ccccc3)[C@H](c3ccccc3)N1[C@@H]2c1ccc(OCCO)cc1`, for which the composite z-score in assay [1] was 0.664; in assay [2], 0.271; in assay [3], -0.114; in assay [4], 0.208; in assay [5] it was 1.08; in [6], 1.27. Further, the composite z-score in [7] was 1.16; in [9] it was 0.152; in assay [10] it was -0.11; in assay [11] it was 1.54; in [15], 3.11; in assay [17], 0.0129. Also, the figures for the composite z-score in assay [18], in [19] and in assay [20] were 0.909, 1.05 and 0.0634, respectively. The z-score in assay [8] is 0.469 (inactive); in assay [12], 1.23 (inactive); in assay [13] it was 0.619 (inactive); in assay [14] it was 4.47 (inactive); in assay [16], 2.17 (inactive).
As for `[N-]=[N+]=Nc1ccccc1[C@H]1OC(c2ccc(OCCCO)cc2)=N[C@@]1(CCS(=O)(=O)c1ccccc1)C(=O)N1CCOCC1`, the composite z-score came to 1.84 in assay [1]; 0.962 in [2]; 0.45 in [3]; 1.13 in [4]; 1.7 in [5]; 1.66 in assay [6]. Besides, the composite z-score in assay [7] is 1.27; in assay [9], 1.53; in assay [10], -0.372; in assay [11], 1.55; in assay [15], 3.1; in assay [17] it was 0.766. Besides, the composite z-score in assay [18] came to 0.245; in assay [19], 1.09; in [20], 0.561. Besides, the z-score in assay [8] was 5.15 (inactive); in assay [12], 1.17 (inactive); in assay [13], 0.403 (inactive); in assay [14] it was 4.39 (inactive); in assay [16], 1.1 (inactive).

The values are drawn from PubChem BioAssay.
